From PubChem BioAssay (NCI)
The panel holds about 83,000 compounds, 20% with a hit somewhere; the sample as a whole holds those more often.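 Negative percent growth values reflect cell death: -40 means 40% of the cells present at the start died, and -100 means all died.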 A number with no mark means an inactive call. Calls of active or inactive are those of the source. How the source made its calls: active means growth percent below 10; inactive means the rest.

Columns and labels:
Assay in all cases: NCI-60 one-dose screen, 48 h (100 = growth as untreated, 0 = no growth, -100 = all killed)
Conditions in all cases: 10 µM unless noted
SR leukemia = tested on: SR leukemia
RPMI-8226 leukemia = tested on: RPMI-8226 leukemia
OVCAR-8 ovarian = tested on: OVCAR-8 ovarian
OVCAR-5 ovarian = tested on: OVCAR-5 ovarian
OVCAR-4 ovarian = tested on: OVCAR-4 ovarian
SK-OV-3 ovarian = tested on: SK-OV-3 ovarian
IGROV1 ovarian = tested on: IGROV1 ovarian
OVCAR-3 ovarian = tested on: OVCAR-3 ovarian
NCI/ADR-RES ovarian = tested on: NCI/ADR-RES ovarian
T-47D breast = tested on: T-47D breast
MDA-MB-435 melanoma = tested on: MDA-MB-435 melanoma
MCF7 breast = tested on: MCF7 breast
HCT-116 colon = tested on: HCT-116 colon
HCC-2998 colon = tested on: HCC-2998 colon
KM12 colon = tested on: KM12 colon
SW-620 colon = tested on: SW-620 colon
HS 578T breast = tested on: HS 578T breast
BT-549 breast = tested on: BT-549 breast

Row | SMILES | growth (SR leukemia) | growth (RPMI-8226 leukemia) | growth (OVCAR-8 ovarian) | growth (OVCAR-5 ovarian) | growth (OVCAR-4 ovarian) | growth (SK-OV-3 ovarian) | growth (IGROV1 ovarian) | growth (OVCAR-3 ovarian) | growth (NCI/ADR-RES ovarian) | growth (T-47D breast) | growth (MDA-MB-435 melanoma) | growth (MCF7 breast) | growth (HCT-116 colon) | growth (HCC-2998 colon) | growth (KM12 colon) | growth (SW-620 colon) | growth (HS 578T breast) | growth (BT-549 breast)
1 | COc1ccc(-c2c(C#N)cnc(N)c2-c2nc3cc(C)c(C)cc3[nH]2)cc1 | 20.2% | 81.3% | 43.6% | 102% | 50.7% | 46% | 36.4% | 55.7% | 50.2% | 71.7% | -5.12% (active) | 50.9% | 20.7% | 1.45% (active) | 17.2% | – | – | –
2 | Cc1cc2nc(-c3c(N)ncc(C#N)c3-c3ccc(Cl)cc3)[nH]c2cc1C | 49.4% | 56% | 38.4% | 83.2% | 56.1% | 75.9% | 46% | 21.8% | 53.9% | 68.8% | 58% | 58.5% | 34.8% | – | 52.9% | 76.6% | – | –
3 | CCCCN(CCCC)c1ccc(C(=N)c2ccc(N(C)C)cc2)cc1 | -44.4% (active) | -43.3% (active) | -15.4% (active) | -2.12% (active) | 7.13% (active) | -7.53% (active) | – | -74.3% (active) | -47.4% (active) | -23.3% (active) | -74.1% (active) | -52.9% (active) | -100% (active) | -47.5% (active) | -50.5% (active) | -85.2% (active) | -68.9% (active) | –
4 | C[C@H]1C=C(C[C@@H](O)CCCCCCCCCC[C@@H](O)[C@H]2CCC(=O)O2)C(=O)O1 | 114% | 79.9% | 96.7% | 91.7% | 97.6% | 110% | -23.5% (active) | – | 99.6% | 92.6% | 113% | 118% | 87.9% | – | 105% | – | 128% | 112%
5 | COc1cc(-c2nc3sc(C)cn3c2/C=C2\C(=O)Nc3ccccc32)c(Br)c(OC)c1OC | 3.87% (active) | 28.6% | 65% | 81.6% | 54.4% | 31.2% | -11.8% (active) | – | 22.9% | 51.5% | -8.78% (active) | 1.61% (active) | 22% | – | 15.1% | 21.2% | 15.7% | 14.8%
6 | CCN(CC)CC(=O)Nc1c(C)cccc1C | 98.3% | 114% | 107% | – | 104% | 109% | 106% | 118% | 104% | 107% | 104% | 97% | 96.1% | 114% | 113% | 106% | 110% | 97.3%
7 | O=C(Nc1cccc([N+](=O)[O-])c1)c1ccc2ccccc2c1O | 92.2% | -7.69% (active) | 80% | 64.2% | 44.5% | 74.6% | – | 36.9% | 53.1% | 35.8% | 49.7% | 77% | 59.4% | 67% | 79.1% | 74% | 69.7% | 80%
8 | O=C(N/N=C1\SCC(=O)N1c1ccccc1)c1cc(-c2cc3ccccc3o2)nn1-c1ccccc1 | 107% | 66.4% | 107% | 112% | 110% | 116% | 98.9% | – | 108% | 101% | – | 99.9% | 96.5% | 176% | 119% | 104% | 109% | 101%
9 | COc1cc(-c2nc3ccccc3s2)ccc1OCc1nc2n(n1)S(=O)(=O)c1ccccc1N2C | 27.1% | 61.2% | 74.5% | 99.1% | 93.3% | 84.6% | 25.6% | – | 93% | 85.3% | – | 90.5% | 66.1% | 109% | 84.2% | – | 48.7% | 80.2%
10 | CCOc1ccc(NC(=O)Nc2cc(C(C)C)ccc2C)cc1 | 36.6% | 43.4% | 27.1% | 57.7% | 44.6% | 93.4% | – | 50.9% | 58.7% | 77.3% | 85% | 111% | 36.3% | 59.8% | 75.4% | 91.1% | 4.79% (active) | 114%
11 | COC(=O)c1oc2c(C(=O)/C=C/c3ccc(OC)cc3)c(OCCN3CCOCC3)ccc2c1C | -28% (active) | -50.7% (active) | -37.6% (active) | 29.8% | 16% | 17.9% | -4.01% (active) | – | 9.24% (active) | 14% | 20% | 10.5% | -73.9% (active) | 23.7% | -10.1% (active) | – | -15.1% (active) | -6.36% (active)
12 | Nn1c(SCC(=O)Nc2cc(Cl)c(Cl)cc2Cl)nnc1-c1cc(F)c(Cl)cc1Cl | 99.5% | 132% | 97.5% | 108% | 120% | 105% | 55.2% | – | 99.7% | 97.5% | 91.2% | 78.8% | 91.2% | 139% | 110% | 106% | 103% | 87.4%
13 | NS(=O)(=O)c1ccc(-n2nc(-c3ccc(Cl)cc3)ccc2=O)cc1 | 64.4% | 99% | 102% | 99.9% | 100% | 93.8% | – | 106% | 68.4% | 95.2% | 43.5% | 86.2% | 99.6% | 102% | 69.7% | 93.1% | 88.2% | 92.9%
14 | Nc1ccc(S(=O)(=O)Nc2cc(I)cc(I)c2)cc1 | 15.8% | 97.5% | 107% | 86.5% | 99% | 117% | 104% | – | 97.5% | 105% | 106% | 120% | 99.5% | 105% | 111% | – | 117% | –
15 | COc1cc(/C=C/C(=O)c2c(C)n([O-])c3cc(C)c(C)cc3[n+]2=O)cc(OC)c1OC | 29% | 38.8% | 63.2% | 111% | 73.3% | 86.6% | -21.3% (active) | – | 72% | 51.8% | 45.8% | 11.1% | 42.6% | 85.5% | 69.8% | 50.1% | 69% | 23%
16 | COC(=O)c1oc2c(C(C)=O)c(OCCCN(C)C)ccc2c1C | 95% | 97.2% | 111% | 101% | 96.4% | 121% | 30.1% | – | 87.4% | 103% | 107% | 148% | 53.9% | 116% | 100% | 106% | 97.3% | 215%
